Bioassay records (PubChem)
This excerpt belongs to a sample that is enriched for hits.
NOMO-1 viab – STK33 inhibitor candidate reducing NOMO-1 cell viability | NOMO-1 AML viability, CellTiter-Glo luminescence, 72 h | inhibition, % (test concentration not listed) | hit rate 7.5% among 37,000 | AID 2330; in the data active means inhibition above about 80%; inconclusive means no clear call, values can overlap the other calls
PD-1 reverse act – reversal of PD-1 mediated T-cell inhibition; activation, % (concentration not given with the values); AID 2316; 29,000 tested, under 10 active; primary human CD4 T cells, PD-L1 beads, CellTiter-Glo 96 h; call rule not given here;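 further: 0% = median vehicle wells and 100% = positive control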
STK33 kin inh – human STK33 kinase inhibition; hit rate 0.44% among 27,000; Q9BYT3; inhibition, % at 12.5 µM; AID 2322; ADP-Glo luminescence, MBP substrate; in the data active means inhibition above about 20%; inconclusive means no clear call, values can overlap the other calls
The depositor's hits bear a star; ? = inconclusive; . = no result given.

SMILES	NOMO-1 viab	PD-1 reverse act	STK33 kin inh
Cc1c(/C=C2\SC(c3ccccc3)=NC2=O)c(=O)n(-c2ccccc2)n1C	11	0	.
C[C@H](CO)N1C[C@H](C)[C@@H](CN(C)Cc2ccccc2)Oc2c(NC(=O)Nc3ccc4c(c3)OCO4)cccc2C1=O	61	-2	.
Cc1ccc(S(=O)(=O)NCC(C)O)cc1-c1nnc2c3ccccc3c(C)nn12 (centres undefined)	3	-1	0
O=C(Cn1c(=O)oc2ccccc21)Nc1ccc2c(c1)oc1ccccc12	6	0	0
COc1ccc(CN(C)C[C@H]2Oc3c(NC(=O)Nc4ccc(OC)cc4)cccc3C(=O)N([C@@H](C)CO)C[C@H]2C)cc1	14	0	.
COc1ccc(S(=O)(=O)Nc2ccc3c(c2)CC(=O)N([C@H](C)CO)C[C@@H](C)[C@H](CN(C)Cc2ccc(Oc4ccccc4)cc2)O3)cc1	124*	-1	7
Cc1c(C)c(C)c(S(=O)(=O)N2CCCC2)c(C)c1C	63	-2	-1
C[C@@H]1CN([C@H](C)CO)C(=O)Cc2cc(NC(=O)Nc3ccc(F)cc3)ccc2O[C@H]1CN(C)Cc1ccc(Cl)c(Cl)c1	94*	0	5
CC(=O)O[C@@H]1CC2C(C)(C)C(=O)C=C[C@]2(C)C2CC[C@@]3(C)[C@H](c4ccoc4)OC(=O)[C@H]4O[C@]43[C@@]21C (some centres undefined)	58	.	5
C[C@@H]1CN([C@@H](C)CO)C(=O)c2cc(NC(=O)Nc3ccc(C(F)(F)F)cc3)ccc2O[C@H]1CN(C)C(=O)Nc1ccc(F)cc1	39	.	.
CCC(=O)Nc1cccc(NC(=O)COc2c(C)cc(C)cc2Br)c1	25	.	0
C[C@@H]1CN([C@@H](C)CO)C(=O)c2cc(NC(=O)Nc3ccc(C(F)(F)F)cc3)ccc2O[C@@H]1CN(C)C(=O)Nc1ccc(C(F)(F)F)cc1	114*	-6	.
C[C@@H]1CN([C@@H](C)CO)C(=O)c2cc(NC(=O)Cc3cn(C)c4ccccc34)ccc2O[C@@H]1CN(C)Cc1ccc(-c2ccccc2)cc1	113*	.	.
CCOc1ccc2c(c1)sc(=NC(=O)c1ccc(S(=O)(=O)N3CCCCC3C)cc1)n2CC (centres undefined)	31	3	0
CC1=C[C@@H](O)[C@H]2C(C)(C)CCC[C@]2(C)[C@@]1(O)CO	.	.	-4
O=[N+]([O-])c1nn(-c2ccc(Cl)cc2)n(O)c1=NCC1CCCO1 (centres undefined)	.	.	3
C[C@H]1CN([C@@H](C)CO)C(=O)Cc2cc(NC(=O)Nc3ccccc3)ccc2O[C@@H]1CN(C)Cc1ccc(Cl)c(Cl)c1	31	0	4
C[C@@H]1CN([C@H](C)CO)C(=O)c2cccc(NC(=O)Nc3cccc4ccccc34)c2O[C@@H]1CN(C)Cc1ccc(-c2ccccc2)cc1	107*	-4	.
CCN(CC)S(=O)(=O)c1ccc(Cl)c(C(=O)Oc2ccc(C)c(C)c2)c1	23	2	-1
C[C@H]1CN([C@@H](C)CO)C(=O)c2cc(NC(=O)Cc3cn(C)c4ccccc34)ccc2O[C@@H]1CN(C)C(=O)Nc1cccc2ccccc12	5	-1	1
CCNc1nc(F)cc(=O)[nH]1	-20	-1	.
C[C@H](CO)N1C[C@H](C)[C@@H](CN(C)Cc2ccc(-c3ccccc3)cc2)Oc2c(NC(=O)c3ccncc3)cccc2C1=O	83*	-2	.
O=C(NCCN1CCOCC1)c1cc(-n2cnnc2)ccc1Cl	-15	3	-1
C[C@H]1CN([C@@H](C)CO)C(=O)Cc2cc(NC(=O)CCN3CCOCC3)ccc2O[C@H]1CN(C)Cc1ccc(C(=O)Nc2ccccc2N)cc1	132*	-3	.
C[C@H]1CN([C@@H](C)CO)C(=O)c2cccc(NC(=O)c3nc4ccccc4s3)c2O[C@H]1CN(C)Cc1ccc(Cl)c(Cl)c1	96*	-1	.
COc1ccc(NC(=O)Nc2ccc3c(c2)C(=O)N([C@@H](C)CO)C[C@@H](C)[C@@H](CN(C)Cc2ccncc2)O3)cc1	22	1	0
Nc1ncnc(Sc2nc3ccccc3s2)c1[N+](=O)[O-]	114*	-12	-6
